# Results from PubChem BioAssay.
# The list shows a part of the results. Activity calls are given as the source filed them. Cut-off read from the data, not from the text of the source, unless noted: active = inhibition above about 30%; inactive = the rest.
# Legend:
# [1] = target: Nuclear receptor coactivator 3 (Homo sapiens) (UniProt Q9Y6Q9); experiment: NCOA3 GAL4-fusion reporter inhibition – cell-based, luminescence, quadruplicate, confirmation (AID 588792;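 active = mean inhibition over 43.08%, the solvent-only control mean plus 3 SD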;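 note: 0% = DMSO treated cells and 100% = gossypol at 36 µM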); details: HEK293 GAL4-SRC3 luciferase reporter, at 3.6 µM, active compounds read high
# [2] = test system: transactivating tegument protein VP16 (Human herpesvirus 1), Gal4-VP16 luciferase reporter; experiment: repression of VP16-driven luciferase reporter – cell-based, luminescence, high throughput, counter-screen for SRC3 inhibitor project (AID 588794); details: mammalian cells, at 3.6 µM, active compounds read high
# [3] = target: Nuclear receptor coactivator 1 (Homo sapiens) (UniProt Q15788); experiment: NCOA1 GAL4-fusion reporter inhibition – cell-based, luminescence, quadruplicate, confirmation (AID 588820;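 active = mean inhibition above 46.68%, the untreated control wells mean plus 3 SD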;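 note: 0% = DMSO wells and 100% = gossypol 36 µM treated wells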); details: HEK293 GAL4-SRC1 luciferase reporter, at 3.6 µM, active compounds read high
# [4] = repression of VP16-driven luciferase reporter – cell-based, luminescence, high throughput, counter-screen for SRC1 inhibitor project (AID 588824; in the data active = inhibition above about 25%); details: cell-based VP16 transactivation luciferase luminescence; at 3.6 µM; active compounds read high
# [5] = test system: transactivating tegument protein VP16 (Human herpesvirus 1); experiment: compounds suppressing VP16-driven luciferase signal – cell-based, luminescence, single concentration, counter-screen for SRC2 inhibitor project (AID 652007; in the data active = inhibition above about 36%); details: cell-based VP16 transactivation luciferase reporter, at 8.9 µM, active compounds read high
# [6] = target: Nuclear receptor coactivator 2 (Homo sapiens) (UniProt Q15596); experiment: inhibition of GAL4-SRC2 driven luciferase expression – cell-based, luminescence, HEK293, triplicate, confirmation (AID 652008;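 active = mean inhibition above 46.5%, the solvent-only control mean plus 3 SD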;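 note: 0% = DMSO-treated cells and 100% = Gossypol at 36 µM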); details: HEK293 GAL4-SRC2 luciferase reporter, at 8.9 µM, active compounds read high
# [7] = target: Nuclear receptor subfamily 5 group A member 2 (Homo sapiens) (UniProt O00482); experiment: NR5A2 activity suppression in reporter cells – cell-based, luminescence, confirmation (AID 651613; in the data active = inhibition above about 42%;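 note: HEK293T cells co-transfected with LRH-1 and StAR promoter luciferase reporter; 0% = vehicle wells and 100% = parental cells lacking receptor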); details: cell-based LRH-1 luciferase reporter, inverse agonism; at 3.6 µM; active compounds read high
# [8] = target: Steroidogenic factor 1 (Homo sapiens) (UniProt Q13285); experiment: inverse agonism at SF1 nuclear receptor – cell-based, luminescence, high throughput, counter-screen for LRH-1 inverse agonist project (AID 651614; in the data active = inhibition above about 44%;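 note: cells cotransfected with StAR promoter reporter and SF1 expression vector; 0% = vehicle on cells with receptor and 100% = vehicle on cells lacking receptor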); details: cell-based SF1 luciferase reporter, at 3.6 µM, active compounds read high
# [9] = StAR promoter reporter inhibitors, counter-screen for LRH-1 inverse agonist project, cell-based, luminescence, high throughput (AID 651611; in the data active = inhibition above about 28%); details: StAR promoter luciferase reporter counterscreen, at 3.6 µM, active compounds read high
# [10] = compounds suppressing VP16-driven luciferase signal – cell-based, luminescence, high throughput, counter-screen for LRH-1 inverse agonist project (AID 651615; in the data active = inhibition above about 33%); details: Gal4-VP16 luciferase reporter cells, at 3.6 µM, active compounds read high
# [11] = reduced OD of V66 E. coli with T4 gene 2 phage – absorbance, RecBCD inhibitor project, confirmation (AID 651982;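 active = mean inhibition over triplicates exceeding the hit threshold derived in the original primary screen, cut at about 11% in these data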); details: E. coli V66 + T4 2- phage, growth OD; at 11.9 µM; active compounds read high
# [12] = bacterial growth inhibition – absorbance, high throughput, counter-screen for RecBCD inhibitor project (AID 651983; in the data active = inhibition above about 20%;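 note: E. coli strain V66 grown with compound alone and no phage infection; 0% = bacteria with DMSO vehicle only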); details: E. coli viability, absorbance (OD) growth; at 11.9 µM; active compounds read high
# [13] = reduced optical density, T4-challenged addAB+ bacteria – absorbance, E. coli V3065, T4 phage, counter-screen for RecBCD inhibitor project, confirmation (AID 651984;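 active = mean inhibition above the solvent-only control wells' mean plus 3 SD, cut at about 22% in these data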;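 note: higher means less bacterial growth from phage killing when AddAB is blocked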); details: E. coli expressing H. pylori AddAB + T4 phage, OD growth; at 11.9 µM; active compounds read high; gene 2 mutant T4, recBCD-deleted host
# Nuclear receptor coactivator 3 (Homo sapiens), sequence (Q9Y6Q9 whole entry, looked up, the tested form may be a part): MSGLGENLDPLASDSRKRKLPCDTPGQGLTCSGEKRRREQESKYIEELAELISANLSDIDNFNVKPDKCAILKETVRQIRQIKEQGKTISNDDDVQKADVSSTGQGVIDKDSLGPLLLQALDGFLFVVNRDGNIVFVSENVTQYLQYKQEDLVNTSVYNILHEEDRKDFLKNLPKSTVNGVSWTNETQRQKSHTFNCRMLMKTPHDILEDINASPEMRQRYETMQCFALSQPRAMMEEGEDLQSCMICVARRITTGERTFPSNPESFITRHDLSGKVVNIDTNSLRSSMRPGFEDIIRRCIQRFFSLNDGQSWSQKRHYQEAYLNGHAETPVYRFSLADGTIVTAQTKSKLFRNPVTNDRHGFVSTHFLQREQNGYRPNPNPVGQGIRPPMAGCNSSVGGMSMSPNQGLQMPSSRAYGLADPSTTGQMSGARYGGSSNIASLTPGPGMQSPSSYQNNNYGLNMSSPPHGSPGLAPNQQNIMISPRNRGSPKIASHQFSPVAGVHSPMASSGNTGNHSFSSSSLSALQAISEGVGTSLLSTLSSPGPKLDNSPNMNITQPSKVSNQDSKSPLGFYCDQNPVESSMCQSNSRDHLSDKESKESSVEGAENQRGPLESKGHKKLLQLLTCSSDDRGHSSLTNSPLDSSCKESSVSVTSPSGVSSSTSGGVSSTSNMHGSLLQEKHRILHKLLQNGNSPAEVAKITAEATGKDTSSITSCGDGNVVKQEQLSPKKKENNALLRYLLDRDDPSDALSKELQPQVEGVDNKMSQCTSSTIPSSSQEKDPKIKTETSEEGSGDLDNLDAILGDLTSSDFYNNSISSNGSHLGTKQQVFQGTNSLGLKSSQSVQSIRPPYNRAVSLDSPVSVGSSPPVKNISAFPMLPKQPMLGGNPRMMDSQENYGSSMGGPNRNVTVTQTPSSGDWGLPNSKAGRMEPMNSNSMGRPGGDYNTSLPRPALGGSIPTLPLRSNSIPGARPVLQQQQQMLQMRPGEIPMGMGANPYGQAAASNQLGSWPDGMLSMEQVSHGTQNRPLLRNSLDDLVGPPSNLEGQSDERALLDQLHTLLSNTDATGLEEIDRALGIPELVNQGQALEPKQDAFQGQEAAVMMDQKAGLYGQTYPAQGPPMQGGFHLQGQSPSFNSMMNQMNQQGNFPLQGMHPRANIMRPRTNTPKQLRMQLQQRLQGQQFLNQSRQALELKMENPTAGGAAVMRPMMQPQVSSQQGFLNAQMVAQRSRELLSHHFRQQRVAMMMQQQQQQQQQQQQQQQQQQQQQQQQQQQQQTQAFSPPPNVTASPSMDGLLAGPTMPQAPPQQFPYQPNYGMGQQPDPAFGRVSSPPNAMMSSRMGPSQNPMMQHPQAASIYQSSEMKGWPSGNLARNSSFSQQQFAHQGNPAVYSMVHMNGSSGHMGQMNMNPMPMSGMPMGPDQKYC
# Nuclear receptor coactivator 2 (Homo sapiens), sequence (Q15596 whole entry, looked up, the tested form may be a part): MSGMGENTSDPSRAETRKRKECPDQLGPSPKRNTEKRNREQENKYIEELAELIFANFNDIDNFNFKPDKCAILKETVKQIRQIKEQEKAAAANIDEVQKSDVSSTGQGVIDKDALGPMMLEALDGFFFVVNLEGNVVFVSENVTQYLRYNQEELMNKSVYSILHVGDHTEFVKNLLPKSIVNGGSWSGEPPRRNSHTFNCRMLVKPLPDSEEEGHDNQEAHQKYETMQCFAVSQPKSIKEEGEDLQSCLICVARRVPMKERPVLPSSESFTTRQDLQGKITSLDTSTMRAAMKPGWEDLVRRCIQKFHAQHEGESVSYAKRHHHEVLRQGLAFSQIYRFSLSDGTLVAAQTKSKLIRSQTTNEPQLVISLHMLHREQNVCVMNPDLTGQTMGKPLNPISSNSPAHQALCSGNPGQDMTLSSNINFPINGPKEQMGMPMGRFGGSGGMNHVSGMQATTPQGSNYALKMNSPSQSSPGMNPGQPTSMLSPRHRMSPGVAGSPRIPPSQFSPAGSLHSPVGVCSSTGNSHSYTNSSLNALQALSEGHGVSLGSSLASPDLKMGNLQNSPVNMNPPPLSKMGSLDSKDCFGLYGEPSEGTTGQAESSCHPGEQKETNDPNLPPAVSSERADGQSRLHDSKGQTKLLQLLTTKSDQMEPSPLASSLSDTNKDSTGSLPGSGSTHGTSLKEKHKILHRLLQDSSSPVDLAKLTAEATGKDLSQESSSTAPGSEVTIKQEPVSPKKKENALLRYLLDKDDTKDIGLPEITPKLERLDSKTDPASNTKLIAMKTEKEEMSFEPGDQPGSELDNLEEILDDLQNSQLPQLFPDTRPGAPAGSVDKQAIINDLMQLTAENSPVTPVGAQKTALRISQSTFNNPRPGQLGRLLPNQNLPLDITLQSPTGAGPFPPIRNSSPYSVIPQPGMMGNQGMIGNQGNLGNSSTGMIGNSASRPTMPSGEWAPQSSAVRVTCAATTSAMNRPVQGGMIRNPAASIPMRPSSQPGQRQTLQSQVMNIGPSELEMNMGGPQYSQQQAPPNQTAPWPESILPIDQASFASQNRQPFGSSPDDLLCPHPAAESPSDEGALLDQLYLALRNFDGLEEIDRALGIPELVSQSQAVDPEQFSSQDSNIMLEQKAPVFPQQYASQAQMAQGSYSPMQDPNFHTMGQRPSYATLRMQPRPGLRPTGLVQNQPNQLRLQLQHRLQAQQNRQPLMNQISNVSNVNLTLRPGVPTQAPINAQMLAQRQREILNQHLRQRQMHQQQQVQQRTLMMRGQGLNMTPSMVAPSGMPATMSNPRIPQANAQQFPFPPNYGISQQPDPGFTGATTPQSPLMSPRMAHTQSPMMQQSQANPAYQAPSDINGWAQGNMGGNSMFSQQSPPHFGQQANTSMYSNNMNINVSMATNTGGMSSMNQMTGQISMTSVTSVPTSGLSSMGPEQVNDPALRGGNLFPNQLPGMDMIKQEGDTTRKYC
# Nuclear receptor coactivator 1 (Homo sapiens), sequence (Q15788 whole entry, looked up, the tested form may be a part): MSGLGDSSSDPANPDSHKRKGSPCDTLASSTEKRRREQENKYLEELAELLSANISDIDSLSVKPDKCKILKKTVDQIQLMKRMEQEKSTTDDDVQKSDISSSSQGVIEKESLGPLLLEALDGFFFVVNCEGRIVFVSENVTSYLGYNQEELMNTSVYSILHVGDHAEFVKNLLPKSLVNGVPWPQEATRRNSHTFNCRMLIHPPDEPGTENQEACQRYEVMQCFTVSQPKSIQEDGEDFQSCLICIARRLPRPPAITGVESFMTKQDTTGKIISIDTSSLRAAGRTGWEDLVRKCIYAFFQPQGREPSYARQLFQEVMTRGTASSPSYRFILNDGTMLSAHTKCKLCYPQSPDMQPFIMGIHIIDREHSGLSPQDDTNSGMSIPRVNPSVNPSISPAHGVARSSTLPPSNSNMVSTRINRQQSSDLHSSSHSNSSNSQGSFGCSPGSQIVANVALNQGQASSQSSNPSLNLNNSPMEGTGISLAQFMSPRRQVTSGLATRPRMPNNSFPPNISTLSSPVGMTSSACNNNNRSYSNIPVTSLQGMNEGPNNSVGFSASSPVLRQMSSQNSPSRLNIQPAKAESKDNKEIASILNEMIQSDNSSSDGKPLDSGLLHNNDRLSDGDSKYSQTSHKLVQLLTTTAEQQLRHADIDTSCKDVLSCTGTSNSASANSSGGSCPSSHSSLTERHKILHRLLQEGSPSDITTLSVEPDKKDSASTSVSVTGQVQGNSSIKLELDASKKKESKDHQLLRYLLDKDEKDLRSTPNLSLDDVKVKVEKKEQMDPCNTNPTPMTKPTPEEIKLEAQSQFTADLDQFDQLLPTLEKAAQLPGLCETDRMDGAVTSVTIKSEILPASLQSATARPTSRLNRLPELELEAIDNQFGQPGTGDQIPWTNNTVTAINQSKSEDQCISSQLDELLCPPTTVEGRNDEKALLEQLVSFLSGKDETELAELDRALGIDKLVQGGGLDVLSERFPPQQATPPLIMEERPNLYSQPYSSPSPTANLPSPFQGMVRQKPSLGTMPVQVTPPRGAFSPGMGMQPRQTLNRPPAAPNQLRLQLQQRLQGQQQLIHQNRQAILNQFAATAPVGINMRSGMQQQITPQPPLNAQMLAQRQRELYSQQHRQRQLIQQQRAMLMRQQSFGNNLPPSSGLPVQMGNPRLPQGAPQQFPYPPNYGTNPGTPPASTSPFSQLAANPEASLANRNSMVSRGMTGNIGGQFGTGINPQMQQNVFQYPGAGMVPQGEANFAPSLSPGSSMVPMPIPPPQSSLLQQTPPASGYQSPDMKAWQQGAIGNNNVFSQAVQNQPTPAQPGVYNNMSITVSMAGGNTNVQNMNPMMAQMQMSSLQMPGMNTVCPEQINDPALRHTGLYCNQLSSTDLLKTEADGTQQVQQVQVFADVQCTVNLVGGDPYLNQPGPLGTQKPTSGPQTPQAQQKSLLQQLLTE
# Nuclear receptor subfamily 5 group A member 2 (Homo sapiens), sequence (O00482 whole entry, looked up): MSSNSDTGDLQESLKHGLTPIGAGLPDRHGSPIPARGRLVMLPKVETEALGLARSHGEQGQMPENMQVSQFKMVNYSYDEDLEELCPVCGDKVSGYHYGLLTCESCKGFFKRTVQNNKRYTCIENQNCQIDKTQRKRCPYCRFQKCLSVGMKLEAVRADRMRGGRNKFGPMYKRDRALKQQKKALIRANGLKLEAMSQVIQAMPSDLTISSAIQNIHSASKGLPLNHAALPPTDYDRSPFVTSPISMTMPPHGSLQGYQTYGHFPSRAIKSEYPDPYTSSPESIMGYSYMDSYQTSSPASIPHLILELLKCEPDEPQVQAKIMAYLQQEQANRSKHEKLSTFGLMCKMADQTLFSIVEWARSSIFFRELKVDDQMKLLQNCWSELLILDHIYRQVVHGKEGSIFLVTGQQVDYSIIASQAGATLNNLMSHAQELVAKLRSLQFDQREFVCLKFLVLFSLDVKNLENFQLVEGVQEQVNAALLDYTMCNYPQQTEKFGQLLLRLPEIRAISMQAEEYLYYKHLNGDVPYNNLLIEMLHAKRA
SMILES,inhibition [1],inhibition [2],inhibition [3],inhibition [4],inhibition [5],inhibition [6],inhibition [7],inhibition [8],inhibition [9],inhibition [10],inhibition [11],inhibition [12],inhibition [13]
CCc1cc(-c2[nH]ncc2-c2ccc3c(c2)OCO3)c(O)cc1O,59.9% (active),34.5% (active),27.7% (inactive),39.8% (active),30.3% (inactive),18.2% (inactive),,,,,,,
COc1ccc(-c2[nH]ncc2-c2ccc3c(c2)OCCO3)c(O)c1,74.4% (active),58.3% (active),72% (active),59.5% (active),11.7% (inactive),47.5% (active),,,,,,,
Nc1nc(=S)c2ncn([C@@H]3O[C@H](CO)[C@@H](O)[C@H]3O)c2[nH]1,67.6% (active),23.3% (inactive),11.8% (inactive),29.9% (active),,,77.2% (active),48.2% (active),,,,,
CC(C)(C)c1ccc(C(=O)NC(=S)Nc2nc3c(s2)CCCC3)cc1,20.4% (inactive),-9.66% (inactive),-33.4% (inactive),-47.4% (inactive),0.2% (inactive),34.8% (inactive),,,,,,,
CCN1/C(=C/c2sc(-c3ccccc3C)c[n+]2C)Sc2ccccc21,76.8% (active),86% (active),61.9% (active),82.8% (active),44.1% (active),34.1% (inactive),105% (active),94.7% (active),74.7% (active),89.2% (active),,,
O=c1cc(-c2ccccc2Cl)oc2c([N+](=O)[O-])c(O)cc(O)c12,61.5% (active),44.4% (active),51.9% (active),37% (active),4.67% (inactive),52.9% (active),,,,,,,
Cc1ccc(/C=N/NC(=O)C2=NNC(c3ccccc3)(c3ccccc3)C2)c(O)c1,71.4% (active),57.5% (active),45.4% (inactive),51.8% (active),,,,,,,3.86% (inactive),5.88% (inactive),5.05% (inactive)
